Screen size: about 2,500 compounds; about 1,100 (44%) were called active.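 Rule for the calls: active = inhibition above 50% at 4 µM in the single-point screen; inactive = inhibition of 50% or less.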 So high a share suggests a set chosen from earlier hits. This is one part of the list.

This assay in a line: blockers of TNF-a NF-kB luciferase induction – cell-based, HEK293T NF-kB-Luc, luminescence, selectivity assay for NOD1/NOD2 signaling inhibitor project, primary screen (AID 1852). The following applies: TNF-a induced, 14 h, at 4 µM, hits give high values.
What is called inhibition is the drop in the measured response relative to a control, in per cent. For `O=C1OCCC1Sc1nnc(-c2ccc(Cl)cc2Cl)o1` (stereo not given), the inhibition is 35.1% (inactive).

In the case of `COc1ccc(CCNC(=S)N2CCC(Cc3ccccc3)CC2)cc1OC`, the inhibition is 47.4% (inactive).

`COc1ccc(N(Cc2cc(=O)[nH]c3ccccc23)C(=O)CCl)cc1`: the inhibition is 21.4% (inactive).

Consider `Cc1c(C(=O)Nc2nc3ccccc3[nH]2)oc2ccc(Br)cc12`, for which the inhibition was 98.6% (active).

On to `O=C1/C(=C\c2cccc([N+](=O)[O-])c2O)SC(=S)N1Cc1ccccc1`, for which the inhibition was 14.2% (inactive).

With `CC1CC(C)CN(C(=O)CSc2nc(Cc3cccs3)nc3ccccc23)C1` (stereo not given), the inhibition was -34.3% (inactive).

Take `Cc1ccc(NC(=S)NC(=O)c2ccc(F)cc2)cc1S(=O)(=O)Nc1cccc(Cl)c1`: the inhibition was 32.5% (inactive).

`O=C(Nc1ccc(N2CCN(C(=O)c3ccco3)CC2)c(Cl)c1)c1cc2ccccc2o1`: the inhibition was 99.1% (active).

`Cc1cc(/C=N/n2cnnc2)c(C)n1-c1ccc(OCc2ccc(Cl)cc2Cl)cc1`: the inhibition was 71.9% (active).

For `CN(Cc1ccc(Cl)cc1)C(=O)CCl`, the inhibition was 9.6% (inactive).

Consider `COCCN(C(=O)CCl)C(C(=O)NC1CCCCC1)c1ccccc1C` (stereo not given), for which the inhibition was 56.7% (active).

On to `COc1ccc(-c2cc(=O)oc3c(C)c(OC(=O)c4cccs4)ccc23)cc1`, for which the inhibition was 63.9% (active).

Turning to `O=C1N(Cc2cccc(Cl)c2)C[C@@H]2C[C@@H](c3cccn3-c3cccnc3)N3CCC[C@@]123`, the inhibition is 4.8% (inactive).

For `Cc1ccc(NS(=O)(=O)c2cc(NC(=O)c3ccc4c(c3)NC(=O)CS4)ccc2Cl)c(C)c1`, the inhibition is -2.2% (inactive).

Turning to `CCCc1nnc(NC(=O)c2nc(S(=O)(=O)Cc3cccc(C)c3)ncc2Cl)s1`, the inhibition is 61.3% (active).

`Cc1oc(-c2ccc(Cl)cc2)nc1CSCC(=O)NC1CCN(Cc2ccccc2)CC1`: the inhibition was 47.1% (inactive).

Take `CCn1c(SCC(=O)Nc2nc(-c3ccccc3)cs2)nnc1-c1ccccc1`: the inhibition was 34.3% (inactive).

Consider `O=C(Sc1cccc2cccnc12)c1ccccc1Br`, for which the inhibition is 105% (active).

Consider `CC1Cc2cc(S(=O)(=O)N3CCN(c4ccc(Cl)cc4)CC3)ccc2N1C(=O)C1CC1` (stereo not given), for which the inhibition was 8.4% (inactive).

In the case of `Cc1ccc2c(c1)N(C)/C(=C/c1cccc[n+]1C)S2`, the inhibition was 24.9% (inactive).

As to `Cc1nc([N+](=O)[O-])c(Sc2nc3ccccc3[nH]2)n1Cc1ccccc1`, the inhibition is 36.1% (inactive).

For the compound `Cc1nc2ccc(NS(=O)(=O)c3ccc(C)c(C)c3)cc2s1`, the inhibition was 48.4% (inactive).

`O=c1c(C(c2ccccc2)c2c(O)sc3ccccc3c2=O)c(O)sc2ccccc12`: the inhibition was 77.7% (active).

For the compound `Cc1ccc(S(=O)(=O)Nc2ccccc2-c2ccccc2NS(=O)(=O)c2ccc(C)cc2)cc1`, the inhibition was -1.3% (inactive).

For `Oc1cccc2ccc(/C=C/c3ccccc3Br)nc12`, the inhibition is 51.4% (active).

`Cc1ccc(N(Cc2cc(=O)[nH]c3ccccc23)C(=O)CCl)c(C)c1`: the inhibition is 100% (active).

On to `N#CC1=C(N)N2C(=C(C#N)C1c1cccc(Br)c1)Nc1ccccc12` (stereo not given), for which the inhibition was 89.3% (active).

With `Nc1ncc([N+](=O)[O-])c(N2CCCCCC2)n1`, the inhibition was 86.3% (active).

In the case of `COc1cccc(/C=N/NC(=O)c2c(C)nc3ccc(Cl)cn23)c1O`, the inhibition is 46.8% (inactive).

For the compound `Cc1cc(NC(=O)c2ccc(C)s2)n(-c2nc3ccccc3[nH]2)n1`, the inhibition is 31.1% (inactive).

For the compound `C[n+]1c2n(c3ccccc31)N=C(c1cc(C(C)(C)C)c(O)c(C(C)(C)C)c1)CS2`, the inhibition was 82.3% (active).

With `COc1ccc(C)cc1S(=O)(=O)N1CCN(C(=O)c2ncoc2-c2ccc(F)cc2)CC1`, the inhibition is 14.4% (inactive).

Turning to `CCOc1ccc(-n2c(C)c(C(C)=O)c3cc(O)ccc32)cc1`, the inhibition was 40.7% (inactive).

Take `COc1cccc(CNc2ncnc3cc(Cl)ccc23)c1`: the inhibition is 49.2% (inactive).

Regarding `Cc1ccc(NC(=O)CCC(=O)N/N=C/c2ccccc2O)cc1`, the inhibition is 58.1% (active).

On to `O=c1oc2ccc(Br)cc2cc1S(=O)(=O)c1ccc(F)cc1`, for which the inhibition is 68% (active).

Take `CC1=NNC(=O)/C1=C\c1cn(-c2ccccc2)nc1-c1cccs1`: the inhibition is -42.7% (inactive).

For `Cc1ccc(NC(=S)N/N=C/c2ccc([N+](=O)[O-])s2)cc1`, the inhibition was 100% (active).

Take `O=C(COc1ccc2ccccc2c1)Nc1ccc(Br)cc1C(=O)O`: the inhibition was -2.8% (inactive).

For the compound `COc1ccc(-n2ncc(Cl)c(Cl)c2=O)cc1`, the inhibition was 78.2% (active).

As to `CCCN(CCC)c1ncnc2nc[nH]c12`, the inhibition was 83.4% (active).

As to `Cc1ccnn1CCC(=O)N1CCCC(Nc2ccc(F)c(F)c2)C1` (stereo not given), the inhibition is 21.6% (inactive).

In the case of `O=C1N/C(=N\N=C\c2ccccn2)SC1Cc1cccc(SC(F)F)c1` (stereo not given), the inhibition is 109% (active).

`O=C(c1cc(COc2c(F)cccc2F)on1)N1CCC(c2ccncc2)CC1`: the inhibition is 41.3% (inactive).

As for `CCOC(=O)c1sc2ccccc2c1OC(=O)c1ccc(C)cc1`, the inhibition was 17.4% (inactive).

For the compound `CC(C)(C)c1ccc(C(=O)O/N=C(\N)c2ccccn2)cc1`, the inhibition was 22.5% (inactive).

In the case of `CCOc1ccc(NC(=O)C2CCCN(S(=O)(=O)c3c(C)noc3C)C2)cc1` (stereo not given), the inhibition is 49.2% (inactive).

For `O=C(Nc1nnc(SCc2c(Cl)cccc2Cl)s1)c1cccc([N+](=O)[O-])c1`, the inhibition is 83.1% (active).

For the compound `Cc1cc(OCC(=O)Nc2ccncc2)cc(C)c1Br`, the inhibition is 34.4% (inactive).

`COc1ccc(-c2cc(C(F)(F)F)nc(S(C)(=O)=O)n2)cc1`: the inhibition is 77.6% (active).

Regarding `O=[N+]([O-])c1ccc(Sc2cccc3cccnc23)c([N+](=O)[O-])c1`, the inhibition was 103% (active).

As for `COc1cccc(C(=O)Nc2nc(-c3ccccc3)c(-c3ccccc3)o2)c1`, the inhibition was 81.3% (active).

Turning to `COc1ccc(C(=O)/C=C/C(=O)N(CC(=O)NC2CCCCC2)Cc2ccccc2OC)c(O)c1`, the inhibition is 33.1% (inactive).

Take `N#Cc1c(-c2ccccc2)nc(SCc2cccc(C(F)(F)F)c2)[nH]c1=O`: the inhibition is -14.5% (inactive).

Consider `O=C(COC(=O)c1ccccc1C(=O)c1ccc(Cl)c([N+](=O)[O-])c1)NC1CCCCCC1`, for which the inhibition was 27.6% (inactive).

As to `Cc1ccc(Sc2c(C=O)c3ccccc3n2C)cc1`, the inhibition is 86.4% (active).

Turning to `O=C(NCc1ccccc1)C1=C[C@@H](c2csc3ccccc23)C[C@@H](OCCCCO)O1`, the inhibition is 69.1% (active).

As for `Nc1ccc(C(=O)OCC(=O)N2CCc3ccccc3C2)cc1[N+](=O)[O-]`, the inhibition is 31.9% (inactive).

For `N#CC1=C(N)N2C(=C(C#N)C1c1ccc(Br)cc1)Nc1ccccc12` (stereo not given), the inhibition was 86.9% (active).

Consider `Cc1ccc(NC(=O)c2ccccc2NS(=O)(=O)c2ccc(Cl)s2)cc1`, for which the inhibition was 71.2% (active).

For `CC(=O)Nc1ccc(N/C=C/C(=O)c2ccc(C)cc2)cc1`, the inhibition was -16.4% (inactive).

`CC(NC(=O)OC(C)(C)C)C(=O)Oc1cc2oc(=O)cc(-c3ccccc3)c2cc1Cl` (stereo not given): the inhibition was 84.3% (active).

For `Cc1ccc(-n2ncc3c2CCCC3NC(=O)c2ocnc2C)cc1C` (stereo not given), the inhibition was 49.3% (inactive).

With `CC(=O)Nc1ccc(S(=O)(=O)Nc2ccc3c(c2)CCC3)cc1`, the inhibition is 85% (active).

`C=CC[n+]1c(-c2ccc(Cl)cc2Cl)csc1Nc1ccc(NC(C)=O)cc1`: the inhibition was 64% (active).

For the compound `CCCCN(c1ccccc1)c1ncnc(N)c1[N+](=O)[O-]`, the inhibition is 83.7% (active).

With `CCOC(=O)N1CCN(C(=O)c2ccc(Oc3ccc([N+](=O)[O-])cc3)cc2)CC1`, the inhibition was -11.6% (inactive).

For the compound `O=c1cc(-c2ccccc2)nc2c(-c3ccccc3)c(C(F)(F)F)[nH]n12`, the inhibition was 73.9% (active).

`Nc1ccc(S(=O)(=O)Nc2nccc(/C=C/c3ccc(Cl)cc3Cl)n2)cc1`: the inhibition was 4% (inactive).

With `Cc1ccccc1S(=O)(=O)Cc1ccc(C(=O)N2CCN(c3cccc(C)c3C)CC2)o1`, the inhibition is -33.6% (inactive).

As for `CN(C)S(=O)(=O)c1cc(NC(=O)CSc2nn(-c3ccc(Cl)cc3)c(=S)s2)ccc1Cl`, the inhibition is -20.5% (inactive).

Take `O=C1C(Cl)=C(Nc2ccccc2)C(=O)c2ccccc21`: the inhibition is -83.5% (inactive).

For the compound `CCn1nc(C)c(CNC(=O)c2ccc(OC3CCN(Cc4ccccn4)CC3)cc2)c1C`, the inhibition was 50.2% (active).

Turning to `C#Cc1ccc([C@@H]2C=C(C(=O)N3CCN(Cc4ccccc4)CC3)O[C@H](OCCCCO)C2)cc1`, the inhibition is 61.3% (active).

Take `CC(=O)c1c(C)n(-c2ccc(Cl)cc2)c2ccc(O)cc12`: the inhibition was 12.3% (inactive).

On to `CCc1nnc(NC(=O)c2nc(S(=O)(=O)Cc3ccc(C)cc3)ncc2Cl)s1`, for which the inhibition was 71.9% (active).

Regarding `COc1ccc(CCNS(=O)(=O)c2ccc(Br)s2)cc1`, the inhibition was 35% (inactive).

As for `Cc1ccc(S(=O)(=O)N(C)C)cc1NC(=O)COC(=O)/C=C/c1cnc2ccccc2n1`, the inhibition is 12% (inactive).

Consider `O=C(COc1ccc(Cl)cc1Cl)Nc1ccc(C(=O)Nc2ccccc2C(=O)O)cc1`, for which the inhibition was 53.4% (active).

Turning to `O=C(NC(NC(=S)Nc1ccccc1)C(Cl)(Cl)Cl)c1cccc(Cl)c1` (stereo not given), the inhibition is 23.1% (inactive).

Consider `O=C(O)CCn1cc(/C=C/C(=O)c2ccc(Cl)cc2)c(-c2cccc(Br)c2)n1`, for which the inhibition is -4.4% (inactive).

As for `CC(C)C(=O)N1CCN(c2ccc(NC(=O)c3ccc4c(c3)OCCO4)cc2Cl)CC1`, the inhibition is 80.5% (active).

Take `O=C(Nc1cccc([N+](=O)[O-])c1)c1ccc2ccccc2c1O`: the inhibition is 32.8% (inactive).

Take `Brc1cccc(CSc2nnc(-c3ccncc3)o2)c1`: the inhibition is 44.3% (inactive).

As to `CC(C)(C)c1ccc(S(=O)(=O)/N=C2\C=C(NS(=O)(=O)c3ccccc3)C(=O)c3ccccc32)cc1`, the inhibition was 96.3% (active).

Regarding `COc1ccc(OCc2cc(C(=O)N3CCC(c4ccccc4)CC3)no2)c(Cl)c1`, the inhibition is -96.3% (inactive).

Regarding `c1csc(C2=Nn3c(nnc3-c3ccncc3)SC2)c1`, the inhibition is 90.9% (active).

Take `COc1cccc(/C=N/NC(=O)c2cc3c(OC)ccc(OC)c3[nH]2)c1O`: the inhibition is 48.6% (inactive).

On to `Cc1ccc2c(c1)c(/C=C/c1cc[n+](C)cc1)c(C)n2C`, for which the inhibition was 24.2% (inactive).

For `O=C(Nc1ccc(Cl)cn1)C1CCN(c2ncnc3c2nc2n3CCCCC2)CC1`, the inhibition was 76.4% (active).

The record behind these values is PubChem BioAssay AID1852 (Sanford-Burnham Center for Chemical Genomics, 2009).
